The values that follow come from PubChem BioAssay AID1159506 (National Center for Advancing Translational Sciences (NCATS), 2015).

Over roughly 59,000 sequences, the read-out has its median near -0.00055; the lowest 2% begin near -2. Only a selection was taken, and the lowest values are over-represented in it overall.

This assay in a line: Identification of proteins required for the processing of the EWS-FLI1 nascent transcript.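 Also: robust z of luciferase light less the median z of siRNAs with the same seed.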 As to conditions: TC32 Ewing sarcoma NR0B1-luc vs CMV-luc (EWS-FLI1 target promoter against control promoter), 48 h; screened at 20 nM (by protocol). In outline:
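Parallel TC32-NR0B1-luc and TC32-CMV-luc reverse transfections with 20 nM siRNA in RPMI-1640/10% FBS, luciferase measured 48 h later. Seed-adjusted z-scores from normalized, z-score-MAD transformed data; AllStars negative and siGL4 controls on each plate.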
In turn, AAGGUAAACAUGUUCUCGC against TARSL2 had a seed-corrected z-score of 0.287.

As to UGUAAUUAUACCAAUGUAG against EEF1B2P5, the seed-corrected z-score was -2.11. Turning to UAGUAGCAUAGUUCAGUGG against OR51T1, the seed-corrected z-score was determined as 0.179. Regarding UCAAGUUCUAUGAGAUUGG against ARRB1, the seed-corrected z-score came to 0.195. UUCCUCAUGAGCACCAUCC against TEDDM1 registered a seed-corrected z-score of 0.185. Turning to UAUUAUUCGACUCAUGGUC against EFCAB2, the seed-corrected z-score was -2.54. In turn, UUAGUUUCUACAUUAUUGU against ENTPD1-AS1 came in with a seed-corrected z-score of 0.559. In the case of UAUAUCAAAAUCCACUCGC against NDUFAF6, the seed-corrected z-score came to 1.27. Then UUCGGGUUGUUCUUUUUCC against TCHP, with 0.00716; and UCCUUUAGAACUCUCGAUC against WIPF3, with 0.233; and UUUGGUGCAAAAACCGUGU against WTIP, with -2. Regarding UGGAGUAAGAGCUAUACGC against CYTIP, the seed-corrected z-score is -0.125.

In turn, ACCGUGUUCAGAUAGCCUG against RACK1 had a seed-corrected z-score of -1.01.

On to AAAGUAGCAUCGUCUGUCU against GSC, for which the seed-corrected z-score was 0.704. Take UACGGUAUGACUUUCGUUG against RPL23: the seed-corrected z-score was -2.37.

ACUGCUUUGACAUCUGGGC against SNF8 came in with a seed-corrected z-score of -0.699.

Consider UUUAGAUCUAGAAUUACAC against SPESP1, for which the seed-corrected z-score worked out at -0.539. With UUCAUAACUCUGUUGUGCC against FNBP1L the figure was 0.0737; with AAUGCAACCACAGCUAUCC against THNSL1, 0.294. UUCGUUCCAACAUAGGCUG against AGBL1 yielded a seed-corrected z-score of -2.49. Then UGAUUGUUGACUGACGAUG against DMXL1, with 1.23; and UGGGUUGUAGAGAUCUACC against AKAP4, with 0.156; and ACCUUGACCACACUUAUUU against VSTM2L, with -1.03. In the case of AAAGUCUCCAGUACGAUGU against MROH3P, the seed-corrected z-score is 1.9. Consider UCUGCUGUCCUGUAAGUCG against AMACR, for which the seed-corrected z-score was determined as 0.214. Then UGAGAAUUAUGAUCACUGC against SLC7A1, with -0.0797; and UCAGUUGUUACGCAAGGUG against PI16, with -0.652; and UAAUGCAUCUUCAAAAUUC against LOC730338, with 0.94. UGGGAUUCAAGAUCUCCUC against NGEF registered a seed-corrected z-score of -3.75. Sequence UUCUCCUUCAUCAAGUUCA against S100A7L2 came in with a seed-corrected z-score of 0.705. As to ACAGAUAUCACAGGUAACC against MCU, the seed-corrected z-score came out at 0.266. For the sequence UCUGAAUCCACUAACACUG against TMEM87B, the seed-corrected z-score was found to be -0.0559. Then UUCAUGUUCAGAGUCAACG against SSRP1, with 1.02; and UCUUGACUGACUUUCUUCU against FAM173B, with -2.2. The sequence AAACUGAGAAACAUCAAGG against ZNF433 returned a seed-corrected z-score of -1.01. For the sequence UUUCUUCCCAUGAUCUUUC against RALBP1, the seed-corrected z-score is 0.057.

Take UGUCUGUUGAUGGCCAAGC against AMELX: the seed-corrected z-score turned out to be 0.157. Sequence UGCGCGAUGAUGAGUACCG against ABCB9 showed a seed-corrected z-score of 0.705.

Regarding AAAGGUGCAGAAGUUCUGU against LOC646484, the seed-corrected z-score was found to be -1.37.

Regarding UGGGAGCAAAGCAUAGUCG against PNMA3, the seed-corrected z-score was -1.88. Sequence UACAUCCUCAUUAUAGGUU against ZNRF2 showed a seed-corrected z-score of -0.243. Then UACAGACAUAUGUACAUCC against CCDC12, with -2.89; and UAAUGAGCAGUGACUCUGG against BTBD11, with 0.456; and AUAACGAUGCUUUAUGUGG against ABHD1, with -0.139. As to UAUCCUUCAGGCUAAGAUG against SGOL1, the seed-corrected z-score was -2.83. For the sequence UCAGUAAUCAGCUUGAAUU against RPS3A, the seed-corrected z-score is 2.45. On to UUAAUGAACACAAGCAUGU against RPL23AP14, for which the seed-corrected z-score is 0.756. Then AAUGAAAUAGUGCUGUUUG against KCTD1, with 0.318; and UUGCCUAUCUGGUUGAUGG against MATN1, with -0.472. Take UGAUGAUUAUCUUUGAAUG against IGFBP3: the seed-corrected z-score was 0.761. As for UCUGUCUUCCCAUAGGAUG against LOC440040, the seed-corrected z-score is -2.05.

Regarding AACCGAACAAAUGAAUAUC against TIA1, the seed-corrected z-score is -1.17. On to UUGGGAGCGAUAACACGAC against C19orf53, for which the seed-corrected z-score is -0.418.

The sequence UUCACCAUGACAGCCGAAG against RPL37AP8 displayed a seed-corrected z-score of -0.494. The sequence AAAGUUCUCGAAAUGCUUC against GLOD4 yielded a seed-corrected z-score of -0.0199.

UGUUCUAUUUCACUUACUC against ZBTB26 returned a seed-corrected z-score of -0.568. On to AAUGAGAAUAAAGUCUACC against OR51A4, for which the seed-corrected z-score is -2.31. In turn, UUUGAUACAGUAUCUACAG against DVL1 gave a seed-corrected z-score of 0.326. UGUAUUCCAACCUACAAAC against HGSNAT had a seed-corrected z-score of -0.666. In turn, AAUGAAGCAGUUCAUAAGC against ST3GAL6 came in with a seed-corrected z-score of 0.107. As for ACAGGGACAAUGUAGGAAG against PRSS47, the seed-corrected z-score is -2.17. Regarding UGUCAUAUACGCUCCAUAC against EYA4, the seed-corrected z-score was -0.104.

With AUAACUACAGCAUCAGAGG against WDR60, the seed-corrected z-score is 0.989. As for AAAUUCGUAAGCUCUGUGG against C2orf70, the seed-corrected z-score is 1.37.

For GUGUGCAUCAGAUGCUCUG against NUTM2F, the seed-corrected z-score came to 1.15. AAUAGGAUAAAUGUUCCGG against SMURF2 gave a seed-corrected z-score of 0.293. On to UUCCUUCCAGGACAUGAGC against MIR503HG, for which the seed-corrected z-score was -2.21.
